FAK blocker – blocks human focal adhesion kinase activity; Q05397; biochemical FAK kinase activity assay; inhibition, %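 (tested at 7 µM)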; hit rate 0.84% among 97,000; AID 727; in the data active = inhibition above about 19%;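 also: 0% = DMSO and 100% = reference compound high control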
Target sequence (Q05397 whole entry, looked up): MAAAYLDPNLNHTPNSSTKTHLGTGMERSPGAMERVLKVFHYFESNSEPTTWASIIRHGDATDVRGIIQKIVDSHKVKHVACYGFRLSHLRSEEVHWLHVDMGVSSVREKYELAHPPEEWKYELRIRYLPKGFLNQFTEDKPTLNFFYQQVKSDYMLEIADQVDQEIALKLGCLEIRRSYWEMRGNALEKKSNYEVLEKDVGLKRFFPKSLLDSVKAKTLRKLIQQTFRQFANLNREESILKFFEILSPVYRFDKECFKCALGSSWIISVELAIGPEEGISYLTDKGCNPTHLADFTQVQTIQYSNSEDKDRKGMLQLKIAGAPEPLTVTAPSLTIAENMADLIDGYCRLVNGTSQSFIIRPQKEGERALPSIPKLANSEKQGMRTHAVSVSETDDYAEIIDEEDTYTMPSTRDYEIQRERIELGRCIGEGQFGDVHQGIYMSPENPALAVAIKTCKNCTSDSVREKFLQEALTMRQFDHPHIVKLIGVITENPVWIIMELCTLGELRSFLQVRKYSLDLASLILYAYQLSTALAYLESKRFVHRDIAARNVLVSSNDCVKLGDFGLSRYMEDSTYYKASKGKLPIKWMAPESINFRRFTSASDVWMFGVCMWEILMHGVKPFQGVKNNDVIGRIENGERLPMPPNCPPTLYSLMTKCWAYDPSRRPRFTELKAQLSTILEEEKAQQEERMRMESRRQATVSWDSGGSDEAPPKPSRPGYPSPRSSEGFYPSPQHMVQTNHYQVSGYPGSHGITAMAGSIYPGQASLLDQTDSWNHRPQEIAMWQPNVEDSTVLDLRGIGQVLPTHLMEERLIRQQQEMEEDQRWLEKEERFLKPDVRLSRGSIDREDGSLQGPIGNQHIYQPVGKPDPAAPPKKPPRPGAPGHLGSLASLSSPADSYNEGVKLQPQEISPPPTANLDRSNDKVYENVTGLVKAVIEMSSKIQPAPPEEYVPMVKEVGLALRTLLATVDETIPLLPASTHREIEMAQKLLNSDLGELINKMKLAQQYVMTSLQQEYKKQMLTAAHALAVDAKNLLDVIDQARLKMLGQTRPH
ERb coact inh – ER-beta (human) coactivator binding inhibition. hit rate 1.3% among 86,000. TR-FRET ER-beta LBD / SRC1-Cy5 peptide binding; receptor agonist-loaded with 1 µM estradiol. AID 633. inhibition, % at 25.6 µM;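 active = compounds whose percent inhibition of the receptor-coactivator binding signal exceeds about 50% in the single-dose screen, limit read from the data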;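 also: 0% = receptor plus peptide wells without compound and 100% = peptide-only wells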
ERa coact inh – blocks coactivator binding to human estrogen receptor alpha. P03372. TR-FRET ER-alpha LBD / SRC-1 peptide, estradiol-bound. inhibition, % at 25.6 µM. hit rate 1.7% among 86,000. AID 629; in the data active = inhibition above about 50%;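 also: 0% = receptor plus peptide control and 100% = peptide only without receptor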
ERa SRC1 pot – ER-alpha (human) coactivator binding potentiation; P03372; coactivator binding (% of control), % at 25.6 µM; TR-FRET ERalpha-LBD/SRC-Cy5 coactivator binding, 2 h; 100 = basal binding, no effect; hit rate 1.3% among 86,000; in the data active = activity above about 200%;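 also: binding measured in presence of low estradiol as agonist stimulus; 0% = peptide alone without receptor and 100% = receptor with peptide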
Calb biofilm kill – kills Candida albicans biofilms; C. albicans biofilm + clotrimazole, Alamar Blue; inhibition, % at 6 µM; hit rate 0.14% among 85,000;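 active = inhibition above 20%; inactive = inhibition below 20%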;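 also: preformed 24 hr biofilms exposed to compound for 48 hr; 0% = biofilm without compound and 100% = blank killed by clotrimazole plus chlorhexidine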
Smad3 FoxH1 inh – Smad3 (human) transcription factor binding inhibition. TR-FRET Smad3/Dy647-FoxH1 peptide binding, europium anti-His. hit rate 0.29% among 88,000. P84022. inhibition, % at 25 µM;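 active = compounds that reduce the energy-transfer binding signal between the protein and its labelled peptide by more than half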;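 also: 0% = Smad3 plus labelled peptide maximal FRET and 100% = peptide-only background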
An asterisk follows results filed as active; x = no result shown; [ ] = remark or other dose. Compounds with a hit are over-represented: about 3.3% of the library has one in this group of screens.

SMILES | FAK blocker | ERb coact inh | ERa coact inh | ERa SRC1 pot | Calb biofilm kill | Smad3 FoxH1 inh
Nc1ccc(Sc2ccccc2CC(=O)O)cc1 | -3 | x | x | x | x | x
CCN(CC)c1ccc(C=Nc2ccc(N(C)C)cc2)c(O)c1 | 7 | 9 | 2 | 88 | 5 | 18
CCn1c(SCC(=O)c2ccc(CNC(C)=O)o2)nnc1-c1cccs1 | 2 | 43 | 58* | 59 | 4 | 7
CCOC(=O)c1cc2c(C)nn(-c3ccccc3)c2s1 | 0 | -2 | -1 | 117 | 6 | 5
CCCn1c(C)cc(=O)c2cc(NC(=O)c3cnccn3)ccc21 | 10 | 27 | 40 | 226*[fluorescence artefact?] | 9 | 17
CCOC(=O)c1cccc(NC(=O)c2ccco2)c1 | x | -1 | -7 | 105 | 2 | 7
O=C(NCc1ccccc1)C(c1ccncc1)N(C(=O)c1csnn1)C1CC1 (centres undefined) | 0 | -6 | 8 | 99 | 5 | 11
COc1ccc(C2C=C(c3ccccc3)Nc3ncnn32)cc1 (centres undefined) | 3 | 86*[fluorescence artefact?] | -12 | 109 | -2 | -7
N=c1c(-c2nc3ccccc3[nH]2)cc(C(=O)c2cccs2)nn1-c1ccccc1 | 7 | 62*[fluorescence artefact?] | 92*[fluorescence artefact?] | 61 | 5 | 8
CC(C)c1ccc(N(CC(=O)NCCSC(C)(C)C)S(C)(=O)=O)cc1 | 1 | 7 | -3 | 101 | 7 | -3
CC(=O)c1cccc(NC(=O)CSc2nnc(-c3ccc(S(=O)(=O)N4CCCC4)cc3)o2)c1 | -2 | -8 | -21 | 261* | 3 | -19
c1ccc(-c2csc(N3CCCCCC3)n2)cc1 | 3 | 5 | -2 | 79 | -2 | -3
Cc1ccc(SC(C)c2nc(-c3cccnc3)no2)cc1 (centres undefined) | 0 | -8 | -34 | 97 | 5 | 4
CSCCC1(C(=O)O)NC(c2ccccc2O)C2C(=O)N(C(C)C)C(=O)C21 (centres undefined) | 2 | -4 | 84*[fluorescence artefact?] | 112 | -4 | 1
CCN1CCN(c2ncnc3c2oc2nc(C(C)C)c4c(c23)CCC4)CC1 | x | -5 | -2 | 123 | 1 | 6
c1ccc2c(c1)OCC(c1nnc3sc(-c4cnccn4)nn13)O2 (centres undefined) | 2 | 82*[fluorescence artefact?] | 92*[fluorescence artefact?] | 52 | 3 | 12
COc1ccc(-n2nc3c(c2NC(=O)c2cc4ccccc4oc2=O)CS(=O)(=O)C3)cc1 | x | 66*[fluorescence artefact?] | 63* | 86 | 6 | 1
O=C(O)CNc1ccc(C(=O)O)cc1 | x | x | x | x | x | 3
COc1ccc(Oc2ncnc3c2oc2ccc(Br)cc23)cc1 | x | 30 | 43 | 416* | 8 | 0
O=C1NC(c2ccccn2)Nc2sc3c(c21)CCC3 (centres undefined) | 2 | 8 | -7 | 83 | -1 | -2
CNC(=O)CN1C(=O)c2cccc3cccc1c23 | 1 | -16 | -4 | 108 | 4 | 0
O=C(O)c1cccc(-n2cccc2/C=N/O)c1 | 1 | 77*[fluorescence artefact?] | 76*[fluorescence artefact?] | 46 | -3 | 40
COc1ccc(NC(=O)Cn2c(-c3ccccc3)cn(-c3ccc(C)cc3)c2=O)cc1 | 0 | 4 | 5 | 201* | 4 | -399
O=C(c1ccco1)N1CCN(S(=O)(=O)c2cccc(C(F)(F)F)c2)CC1 | -2 | x | x | x | x | x
COc1ccc2nc3oc(C(=O)N4CCN(c5cccc(C(F)(F)F)c5)CC4)cc3cc2c1 | 2 | 37 | 66* | 118 | 5 | 0
SMILES | FAK blocker | ERb coact inh | ERa coact inh | ERa SRC1 pot | Calb biofilm kill | Smad3 FoxH1 inh
COC(=O)C1C(O)=C(C=NC2CCCCC2)C(=O)CC1(C)C (centres undefined) | -4 | -5 | 1 | 100 | 2 | -2
Nc1ccccc1N=Nc1c(S(=O)(=O)O)cc2cc(S(=O)(=O)O)cc(O)c2c1O | x | x | x | x | x | 4
CSc1ccc(Cl)c(C(=O)OCC(=O)NCc2ccco2)c1 | 11 | 47 | 52*[fluorescence artefact?] | 142 | 6 | -3
C=CCNc1sc(C(=O)c2ccc(C)cc2)c(N)c1C#N | 14 | 16 | 5 | 86 | 14 | 6
COc1cc2c(cc1OC)C(c1cc3cc4c(cc3[nH]c1=O)OCO4)N(C(=O)C(C)C)CC2 (centres undefined) | -1 | -15 | -20 | 90 | 3 | 3
CCCCN(CC)CCCNC(=O)c1cc2c(=O)n(C)c3ccccc3c2n1C | 4 | -7 | 1 | 111 | 3 | -3
O=C(Nc1sc2c(c1C(=O)O)CCC2)c1ccccc1 | -2 | 76* | 79*[fluorescence artefact?] | 25 | -5 | 6
Cc1cc(C2N=C(N)Nc3nc4ccccc4n32)c(C)n1-c1ccccc1Cl (centres undefined) | x | 7 | 15 | 135 | 5 | -3

Assay outcomes deposited in PubChem BioAssay by several laboratories.
